Screening results deposited in PubChem BioAssay by National Center for Advancing Translational Sciences (NCATS).
A selection: hits, their analogues and other compounds. The true share with any hit is near 12%.
Pf growth 96h: P. falciparum growth inhibition at 96 hour, primary screen for plastid delayed-death inhibitors; 320,000 tested, 6.9% active; P. falciparum luciferase reporter growth, 96 h; Potency, µM (series often up to 28.7 µM), actives largely listed as inhibitors
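P. falciparum expressing integrated firefly luciferase, in erythrocytes at 2% hematocrit, 0.05% parasitemia, incubated with compounds 96 h at 37 C, 5% CO2. Growth inhibition read as loss of luminescence; two-generation exposure targets delayed-death apicoplast inhibitors.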
Pf growth 48h: P. falciparum growth inhibition at 48 hours (one generation). 310,000 tested, 5.9% active. P. falciparum luciferase growth in erythrocytes, 48 h. Potency, µM (highest dose often 28.7 µM), actives largely listed as inhibitors
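Growth was read as firefly luciferase luminescence after a 48 h, 37 C, 5% CO2 exposure of compounds to reporter-bearing P. falciparum cultures (0.1% parasitemia, 2% hematocrit final) in Albumax-supplemented RPMI 1640.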
SARS PLP yeast: blocks SARS-CoV papain-like protease in a yeast assay; AID 485353; Potency, µM (doses to about 32.9 µM), usual class: activators; S. cerevisiae expressing SARS-CoV PLpro, growth rescue; 330,000 tested, 0.19% active; calls by dose curve; further: nearly all actives have a fitted effect of over 55% in size
Sm TGR block: blocks Schistosoma mansoni thioredoxin glutathione reductase | purified TGR, DTNB reduction, TNB absorbance 405 nm | 360,000 tested, 3% active | Potency, µM (titrated, usually from 114 µM), usual class: inhibitors; further: nearly all actives have a fitted effect of over 60% in size
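TGR 20 nM + NADPH 100 uM (dispensed conc.), cpd preinc 15 min RT; start with NADPH (500 uM addition) then DTNB (15 mM addition). Kinetic TNB absorbance, 405 nm filter. Four-parameter Hill fit across titration.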
Hits are given with their value; i = inactive; ? = inconclusive; nt = no result shown; ! = repeats disagree; [ ] = remark or other dose. Unless noted, the call rests on the fitted dose curve; in most records, active means well fitted curve in the direction sought with a large enough effect; inconclusive means small, poorly fitted or top-dose-only effect, or another doubt; inactive means no such curve, though single readings can be large; an effect the other way counts as inactive or inconclusive.

SMILES	Pf growth 96h	Pf growth 48h	SARS PLP yeast	Sm TGR block
Cn1c(=O)c2c(ncn2Cc2ccc(Cl)c(Cl)c2)n(C)c1=O	i	i	i	i
FC(F)(F)c1cnc(-c2cnc(-c3ccncc3)nc2)c(Cl)c1	i	i	i	i
COc1ccc(Cl)cc1N(CC(=O)NCC(C)C)S(=O)(=O)c1ccc(C)c([N+](=O)[O-])c1	9.3µM	i	i	i
CCOC(=O)C(Cc1ccccc1)C(=O)Nc1ccc(NC(=O)C(Cc2ccccc2)C(=O)OCC)cc1 (stereo not drawn)	i	i	i	i
COc1ccccc1OCC(=O)NCC1CCCN(C(=O)c2ccccc2C(C)=O)C1 (stereo not drawn)	17µM	i	i	i
Cn1c(=O)cc(Nc2ccccc2)c2c(=O)n(-c3ccccc3)c(=O)n(-c3ccccc3)c21	4.7µM	6.6µM	i	i
CCC1=C(OC(=O)N(CC)CC)N2C(=O)OC(=NCC(=O)OC)[C@]2(C)[C@H]2C1=CC[C@H]1C(=O)N(C)C(=O)[C@H]12	i	i	i	i
CCOC(=O)N1CCN(C(=O)c2cccc(S(=O)(=O)Nc3ccc(Br)cc3)c2)CC1	?	?	i	i
O=C(COc1ccc(F)cc1)NCCc1nc2ccccc2[nH]1	nt	nt	nt	i
O=S(=O)(c1ccc2ccccc2c1)N1CCCCCC1	?	?	i	i
CCOC(=O)C(Cc1ccccc1)C(=O)NCc1ccccc1 (stereo not drawn)	3.3µM	i	i	i
O=C(O)c1cc(-c2ccco2)nc2cc3ccccc3cc12	i	i	i	2.24µM
CCc1ccccc1NC(=O)CSc1nc2c(c(=O)[nH]1)CN(Cc1ccccc1OC)CC2	nt	nt	nt	i
COc1ccc([N+](=O)[O-])cc1N(CC(O)CN1CCCCC1)S(=O)(=O)c1ccc(C)cc1 (stereo not drawn)	i	?	i	35µM
COC(=O)CNC(=O)C(NC(=O)OCc1ccccc1)C(C)C (stereo not drawn)	?	i	i	i
Cc1c(NN=C(C#N)C#N)c(=O)n(-c2ccccc2)n1C	i	?	i	22µM
Cc1ccc2cc(CN(Cc3ccco3)C(=S)NCC3CCCO3)c(=O)[nH]c2c1 (stereo not drawn)	3.7µM	i	i	i
CCN1C(=O)C(CC(=O)N2CCN(C(c3ccccc3)c3ccccc3)CC2)N(CC)C1=O (stereo not drawn)	?	12µM	i	?
COc1cccc(/C=N/n2c(N)c(S(=O)(=O)c3cccs3)c3nc4ccccc4nc32)c1	?	?	i	i
COc1ccccc1-n1c(SC)nc(O)cc1=O	i	nt	i	i
O=C(CCNS(=O)(=O)c1ccc2c(c1)CCCC(=O)N2)NCc1ccccc1Cl	nt	nt	nt	i
Cn1c(=O)c2c(nc(NCCc3ccccc3)n2Cc2ccc(Cl)c(Cl)c2)n(C)c1=O	nt	nt	nt	i
CCOc1ccc(-c2cc(C(=O)N/N=C(\C)c3cccnc3)c3ccccc3n2)c(OCC)c1	?	13.1µM	?	i
CCCN1CCCc2cc(CN)ccc21	i	1.65µM	i	14.1µM
O=S(=O)(Cc1ccccc1)c1cnc2ccccc2n1	nt	10.4µM	i	i
SMILES	Pf growth 96h	Pf growth 48h	SARS PLP yeast	Sm TGR block
CCCCNC(=O)Cn1ncc2c(C)n(Cc3cccc(Cl)c3)c(C)c2c1=O	nt	nt	nt	i
CCN(CC)c1ccc(NC(=O)COc2ccccc2C#N)cc1S(=O)(=O)Nc1ccc(OC)cc1	4.15µM	8.28µM	i	i
Cc1ccccc1OCc1ccc(-c2nc(C#N)c(N3CCN(c4ccccc4)CC3)o2)o1	nt	nt	nt	i
COCCCNC(=O)C1CCC(CNS(=O)(=O)c2ccc3c(c2)N(C(C)=O)CCO3)CC1 (stereo not drawn)	?	i	i	i
O=C(NC(=O)N1CCN(C(c2ccccc2)c2ccccc2)CC1)c1ccccc1	?	13µM	i	i
Cc1cnc(C(=O)OCC(=O)c2ccc(Br)s2)cn1	i	?	i	i
Cc1cc2c(cc1S(=O)(=O)CCC(=O)NCCc1ccccc1)OCC(=O)N2	8.3µM	i	i	i
COc1ccccc1/C=C/CN1CCC(Oc2ccc(C(=O)N3CCCCC3)cc2)CC1	i	7.38µM	i	i
Cc1cc(C(F)(F)F)nn1Cc1ccc(C(=O)NCc2ccco2)o1	?	?	i	11.2µM
CCOC(=O)c1oc2ccc(S(=O)(=O)n3nc(-c4cc(OC)c(OC)c(OC)c4)cc3N)cc2c1C	i	13µM	i	i
CCOc1ccc(C(C(=O)NC2CCCC2)N(Cc2ccccc2)C(=O)c2nsc(Cl)c2Cl)cc1 (stereo not drawn)	?	13µM	?	i
CCN(C(=O)CSc1nnc(CNc2cccc(OC)c2)n1C1CCCCC1)C1CCS(=O)(=O)C1 (stereo not drawn)	4.15µM	?	i	i
Cc1ccc(C)c(NC(=O)CCCCCCCCCCC2COCCO2)c1 (stereo not drawn)	13.1µM	i	11.2µM	i
CCCCNC(=O)/C(=C\c1ccc([N+](=O)[O-])o1)NC(=O)c1ccccc1	i	?	i	45µM
CCOC(=O)N1CCN(C(=O)C(=O)c2cn(CC(=O)N3CCCCCC3)c3ccccc23)CC1	12µM	12µM	i	i
COc1ccc(/C=N/NC(=O)c2nonc2C)cc1	i	i	i	i
O=S(=O)(c1ccc(-c2csc(=Nc3ccc(F)cc3)n2CCCCCCO)cc1)N1CCCC1	nt	nt	nt	i
O=C(COc1cc2oc(=O)cc(-c3ccccc3)c2cc1Cl)NCCN1CCOCC1	i	i	i	i
COc1ccc(CNC(=O)CCS(=O)(=O)c2cccc3nonc23)cc1	?	i	i	13µM
CCOC(=O)C1(Cc2cccc(Cl)c2)CCCN(C(=O)CCOC)C1 (stereo not drawn)	i	i	i	i
CCCCn1c(O)c(C(CC)=NCc2ccc(F)cc2)c(=O)[nH]c1=O	?	?	i	i
Cc1cccc(C)c1OCC(=O)NC1CC1	i	2.9µM	i	i
CC1=Nc2ccccc2N=C(NC(=O)c2ccccc2)C1c1ccccc1 (stereo not drawn)	?	4.1µM	i	nt
COCC(=O)N(CCc1ccc(OC)c(OC)c1)Cc1cc2cc(C)ccc2nc1Cl	i	i	i	i
COC(=O)C1=C(C)N(Cc2ccccc2)C(=NCc2cc(OC)c(OC)c(OC)c2)N[C@H]1c1cccc(F)c1	10µM	10µM	i	i
SMILES	Pf growth 96h	Pf growth 48h	SARS PLP yeast	Sm TGR block
CCOc1cc(C(=O)OCC(=O)NCc2ccco2)cc(OCC)c1OCC	i	i	i	25.1µM
N#CCCN1CCN(C(=S)c2ccc(-c3ccc(Cl)cc3)o2)CC1	?	i	i	i
CN1CCN(CCNC(=O)c2ccc3nc(-c4ccc(F)cc4)c(-c4ccc(F)cc4)nc3c2)CC1	?	9.28µM	i	i
COC(=O)c1sccc1NS(=O)(=O)c1ccccc1[N+](=O)[O-]	i	i	i	i
COc1ccc2cc(CN(CC3CCCO3)S(=O)(=O)c3ccccc3)c(=O)[nH]c2c1 (stereo not drawn)	nt	i	i	i
CC(=O)N1CCc2cc(S(=O)(=O)NCCC(=O)NC3CCCc4ccccc43)ccc21 (stereo not drawn)	i	12µM	i	i
